# Laboratory results reported in PubChem BioAssay (NCATS).
# “And” between values parts separate entries of the source, which are not always exact repeats. Equal values may be shown once. Results filed as inconclusive are left out. A call without a number means that no potency is given here. Some structures have more than one record in an assay (separate samples or runs), and their calls can disagree. The source made the active and inactive calls. Unless noted, calls come from the whole dose curve; as a rule, active = well fitted inhibition curve with a large enough effect; inconclusive = small, poorly fitted or top-dose-only effect; inactive = flat fitted curve, though single readings scatter.
# Legend:
# [1] = biological target: Vitamin D3 receptor (Homo sapiens) (UniProt P11473); assay: qHTS assay for small molecule antagonists of vitamin D receptor signaling (AID 588541; calls by dose curve;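 note: receptor activated by calcitriol during compound treatment; series mostly up to about 77 µM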)
# In short: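 Antagonist-mode beta-lactamase reporter assay: HEK293T VDR-UAS-bla cells were exposed to titrated compound alongside 1-alpha,25-dihydroxyvitamin D3 at 3 nM final for 16 h. Values were normalized to the 50 nM agonist control and DMSO basal, with IC50 and efficacy from Hill equation fits.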
# [2] = biological target: Vitamin D3 receptor (Homo sapiens) (UniProt P11473); assay: qHTS assay for small molecule agonists of vitamin D receptor signaling (AID 588543; calls by dose curve)
# In short: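 GeneBLAzer VDR-UAS-bla HEK293T cells in 2% charcoal-stripped FBS medium were dosed with compound titrations for 16 h at 37 °C; CCF4 β-lactamase readout (405 nm ex, 460/530 nm em). EC50 and efficacy from Hill fits, normalized to 50 nM calcitriol (100%) and DMSO (0%).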
# [3] = qHTS assay for small molecule agonists of retinoid X receptor alpha signaling (AID 588544; calls by dose curve); conditions: HEK293T RXRa-UAS-bla, beta-lactamase reporter, 18 h; 530 nm emission
# [4] = biological target: Retinoic acid receptor RXR-alpha (Homo sapiens) (UniProt P19793); assay: as above
# [5] = biological target: Thyroid hormone receptor beta (Homo sapiens) (UniProt P10828); assay: qHTS assay for small molecule agonists of thyroid hormone receptor beta signaling (AID 588545; calls by dose curve)
# In short: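 Agonist-mode beta-lactamase reporter assay, HEK 293 cells, 2% charcoal/dextran FBS; cells plated 4 hrs, compound 18 hrs at 37 C, CCF4 2 hrs RT. Normalized to 10 nM T3 (100%) and DMSO (0%); Hill fit gives EC50, efficacy.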
# [6] = qHTS assay for small molecule antagonists of retinoid X receptor alpha signaling (AID 588546; active = well fitted inhibition curve with a large enough effect in the signal ratio, with a control signal flat, not every such curve was filed as active; the % refers to the signal ratio;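 note: cells stimulated with 9-cis-retinoic acid as agonist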); conditions: HEK293T RXRa-UAS-bla, beta-lactamase ratio, antagonist mode; measured here: W530 green channel, cytotoxicity proxy
# In short: (§1)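 Beta-lactamase reporter inhibition, read as CCF4 fluorescence ratio (ex 405, em 460/530 nm) after 2 h at RT. HEK293T UAS-bla cells, 2500/well, were stimulated with 9-cis-RA at 500 or 100 nM final alongside test compound for 18 h at 37 C.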
# [7] = biological target: Retinoic acid receptor RXR-alpha (Homo sapiens) (UniProt P19793); assay: as above; conditions: HEK293T RXRa-UAS-bla, beta-lactamase ratio, antagonist mode
# In short: as §1
# [8] = biological target: Thyroid hormone receptor beta (Homo sapiens) (UniProt P10828); assay: qHTS assay for small molecule antagonists of thyroid hormone receptor beta signaling (AID 588547; active = well fitted inhibition curve with a large enough effect in the signal ratio, with a control signal flat, not every such curve was filed as active; the % refers to the signal ratio;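 note: cells stimulated with 0.4 nM T3 agonist during compound exposure; series mostly up to about 77 µM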); conditions: TR-UAS-bla HEK293, beta-lactamase ratio, antagonist mode, 18 h
# In short: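 Inhibition of T3-driven (0.4nM final) beta-lactamase reporter activity was measured over 0.59 nM to 92 uM compound after 18 h at 37 C. The cells were GripTite HEK293 TR-UAS-bla in charcoal/dextran-stripped serum, with CCF4 ratio read-out and IC50 from Hill fits.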
# [9] = biological target: Voltage-gated inwardly rectifying potassium channel KCNH2 (Homo sapiens) (UniProt Q12809); assay: qHTS Assay for Small Molecule Inhibitors of the Human hERG Channel Activity (AID 588834);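 note: lower thallium flux fluorescence means stronger hERG block; nearly all actives have a fitted effect of over 50% in size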; note: potency is the fitted concentration of half-maximal effect
# In short: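 In hERG-transduced U2OS cells, dye-loaded for 1 hr at room temperature in dark, test compounds incubated 10 min at 37 °C before thallium stimulation. AC50 values derived by Hill modelling of concentration-response.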
# [10] = biological target: Luciferin 4-monooxygenase (Photinus pyralis) (UniProt P08659); assay: Biochemical firefly luciferase enzyme assay for NPC (AID 624030);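 note: purified P. pyralis luciferase at 10 nM with luciferin and ATP substrate; series mostly up to about 59 µM; nearly all actives have a fitted effect of over 70% in size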
# In short: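 Direct inhibition of firefly luciferase enzyme (10 nM final, 50 mM Tris Acetate) assessed by luminescence within 5 minutes. Percent activity scaled between DMSO and PTC124 positive control, with concentration-effect curves classified by fit quality and response.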
# Retinoic acid receptor RXR-alpha (Homo sapiens), sequence (P19793 whole entry, looked up): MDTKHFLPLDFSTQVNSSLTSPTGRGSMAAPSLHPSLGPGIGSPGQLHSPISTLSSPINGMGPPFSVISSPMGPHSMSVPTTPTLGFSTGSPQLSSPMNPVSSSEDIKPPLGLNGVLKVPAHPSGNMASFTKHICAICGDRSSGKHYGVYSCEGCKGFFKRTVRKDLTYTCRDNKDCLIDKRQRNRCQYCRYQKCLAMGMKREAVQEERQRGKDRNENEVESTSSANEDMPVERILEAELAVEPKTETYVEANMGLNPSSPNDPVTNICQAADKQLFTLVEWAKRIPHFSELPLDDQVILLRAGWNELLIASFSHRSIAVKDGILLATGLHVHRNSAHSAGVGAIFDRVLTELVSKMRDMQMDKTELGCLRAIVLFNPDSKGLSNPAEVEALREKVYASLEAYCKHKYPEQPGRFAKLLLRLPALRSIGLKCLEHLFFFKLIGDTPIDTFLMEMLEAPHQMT
# Vitamin D3 receptor (Homo sapiens), sequence (P11473 whole entry, looked up): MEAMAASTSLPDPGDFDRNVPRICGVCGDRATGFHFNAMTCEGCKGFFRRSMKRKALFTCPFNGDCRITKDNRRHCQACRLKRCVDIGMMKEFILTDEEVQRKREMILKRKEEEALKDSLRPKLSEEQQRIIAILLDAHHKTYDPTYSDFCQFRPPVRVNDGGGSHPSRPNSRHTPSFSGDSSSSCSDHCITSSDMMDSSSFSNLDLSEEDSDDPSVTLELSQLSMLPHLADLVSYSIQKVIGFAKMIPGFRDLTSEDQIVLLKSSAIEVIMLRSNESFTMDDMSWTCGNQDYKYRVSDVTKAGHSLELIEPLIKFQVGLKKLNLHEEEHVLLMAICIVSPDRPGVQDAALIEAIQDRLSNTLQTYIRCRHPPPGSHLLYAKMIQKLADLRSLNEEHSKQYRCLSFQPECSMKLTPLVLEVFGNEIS
# Thyroid hormone receptor beta (Homo sapiens), sequence (P10828 whole entry, looked up): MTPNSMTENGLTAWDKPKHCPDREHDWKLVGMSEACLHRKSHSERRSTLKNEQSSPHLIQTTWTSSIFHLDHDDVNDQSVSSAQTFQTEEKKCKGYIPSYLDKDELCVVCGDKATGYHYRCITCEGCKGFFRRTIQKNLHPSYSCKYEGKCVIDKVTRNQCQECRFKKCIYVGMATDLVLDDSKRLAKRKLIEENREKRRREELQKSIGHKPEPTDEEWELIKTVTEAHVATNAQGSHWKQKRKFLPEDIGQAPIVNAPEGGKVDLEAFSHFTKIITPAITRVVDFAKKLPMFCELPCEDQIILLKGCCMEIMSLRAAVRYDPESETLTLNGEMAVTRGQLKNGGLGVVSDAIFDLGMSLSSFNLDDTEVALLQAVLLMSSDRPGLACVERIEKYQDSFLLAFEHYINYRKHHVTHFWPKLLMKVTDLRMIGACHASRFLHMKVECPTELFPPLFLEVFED
# Voltage-gated inwardly rectifying potassium channel KCNH2 (Homo sapiens), sequence (Q12809 whole entry, looked up): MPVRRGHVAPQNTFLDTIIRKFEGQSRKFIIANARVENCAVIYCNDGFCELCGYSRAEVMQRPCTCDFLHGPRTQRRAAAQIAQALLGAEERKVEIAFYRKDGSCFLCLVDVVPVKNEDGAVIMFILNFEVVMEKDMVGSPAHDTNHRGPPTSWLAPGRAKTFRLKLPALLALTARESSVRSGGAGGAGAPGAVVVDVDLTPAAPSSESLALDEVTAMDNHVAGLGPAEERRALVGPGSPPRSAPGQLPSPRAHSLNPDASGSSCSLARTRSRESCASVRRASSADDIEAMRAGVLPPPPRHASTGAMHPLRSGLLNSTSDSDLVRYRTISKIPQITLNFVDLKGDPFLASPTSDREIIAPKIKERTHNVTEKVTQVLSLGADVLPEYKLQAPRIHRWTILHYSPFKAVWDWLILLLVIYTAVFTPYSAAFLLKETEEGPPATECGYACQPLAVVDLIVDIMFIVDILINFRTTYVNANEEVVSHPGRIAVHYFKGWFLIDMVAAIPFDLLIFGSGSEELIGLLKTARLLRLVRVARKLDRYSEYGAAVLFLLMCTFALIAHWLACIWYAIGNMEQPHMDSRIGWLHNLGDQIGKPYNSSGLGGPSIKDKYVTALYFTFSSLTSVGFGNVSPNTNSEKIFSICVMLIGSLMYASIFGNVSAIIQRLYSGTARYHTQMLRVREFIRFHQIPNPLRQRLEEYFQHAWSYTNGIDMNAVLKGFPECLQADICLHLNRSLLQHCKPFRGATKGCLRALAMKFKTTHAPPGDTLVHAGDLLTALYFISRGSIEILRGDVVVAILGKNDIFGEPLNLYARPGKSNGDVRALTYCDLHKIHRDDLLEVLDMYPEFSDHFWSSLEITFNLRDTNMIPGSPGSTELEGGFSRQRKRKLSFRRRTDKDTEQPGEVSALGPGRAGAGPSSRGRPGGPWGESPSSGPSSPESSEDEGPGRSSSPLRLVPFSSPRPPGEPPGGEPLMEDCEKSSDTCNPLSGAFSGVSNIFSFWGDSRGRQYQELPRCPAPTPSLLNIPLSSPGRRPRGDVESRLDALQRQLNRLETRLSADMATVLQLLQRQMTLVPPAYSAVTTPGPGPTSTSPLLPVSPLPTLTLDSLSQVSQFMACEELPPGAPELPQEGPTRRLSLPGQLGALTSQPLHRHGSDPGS
# Luciferin 4-monooxygenase (Photinus pyralis), sequence (P08659 whole entry, looked up): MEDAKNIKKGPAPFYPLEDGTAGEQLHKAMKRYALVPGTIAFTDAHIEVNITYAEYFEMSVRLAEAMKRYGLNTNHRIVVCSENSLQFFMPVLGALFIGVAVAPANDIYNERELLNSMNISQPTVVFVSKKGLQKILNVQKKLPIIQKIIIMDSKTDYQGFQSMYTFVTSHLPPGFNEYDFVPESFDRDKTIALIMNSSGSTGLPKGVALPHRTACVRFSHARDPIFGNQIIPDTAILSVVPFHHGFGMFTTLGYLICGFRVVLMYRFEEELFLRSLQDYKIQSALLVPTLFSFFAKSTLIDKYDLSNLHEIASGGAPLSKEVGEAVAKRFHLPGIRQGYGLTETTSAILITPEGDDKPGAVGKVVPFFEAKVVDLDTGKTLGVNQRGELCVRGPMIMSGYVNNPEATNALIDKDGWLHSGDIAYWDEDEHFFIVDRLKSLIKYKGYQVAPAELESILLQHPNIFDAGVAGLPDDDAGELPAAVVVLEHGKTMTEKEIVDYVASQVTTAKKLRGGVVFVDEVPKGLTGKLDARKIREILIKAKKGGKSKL
compound,measurement,setting,value
CCCCCCCCCCCCCCCC(=O)O,Potency,[1],inactive
same,outcome,[2],inactive
same,max response,[3],-15.5%
same,outcome,[4],inactive
same,outcome,[5],inactive
same,max response,[6],-11.4%
same,max response,[7],0.179% (inactive)
same,activity change % (negative = inhibition),[8],13.6% (inactive)
same,Potency,[9],inactive
same,Potency,[10],inactive
CCCN(CCC)S(=O)(=O)c1ccc(C(=O)O)cc1,Potency,[1],inactive
same,outcome,[2],inactive
same,max response,[3],-13.7% and -10.4%
same,outcome,[4],inactive
same,outcome,[5],inactive
same,max response,[6],-8.2% and -10.3%
same,max response,[7],6.91% (inactive) and 7.89% (inactive)
same,activity change % (negative = inhibition),[8],8.08% (inactive) and 3.53% (inactive)
same,Potency,[9],inactive
same,Potency,[10],inactive
CCc1oc2ccccc2c1C(=O)c1cc(Br)c(O)c(Br)c1,Potency,[9],inactive
Oc1c(Cl)cc(Cl)c(Cl)c1Cc1c(O)c(Cl)cc(Cl)c1Cl,Potency,[1],inactive
same,Potency,[9],inactive
CC(C)(C)CC(C)(C)c1ccc(O)c(-n2nc3ccccc3n2)c1,Potency,[1],inactive
same,outcome,[2],inactive
same,outcome,[5],inactive
same,activity change % (negative = inhibition),[8],-12.9% (inactive)
same,Potency,[9],inactive
same,Potency,[10],inactive
O=C1OC2(c3ccccc31)c1cc(Br)c(O)c(Br)c1Oc1c2cc(Br)c(O)c1Br,Potency,[9],5.62 µM (active)
CCOc1cc(OCC)c(C(=O)CCC(=O)O)cc1OCC,Potency,[9],inactive
CCCCC(CC)COC(=O)c1ccc(N(C)C)cc1 (stereo unspecified),Potency,[1],inactive
same,outcome,[2],inactive
same,max response,[3],-13.5%
same,outcome,[4],inactive
same,outcome,[5],inactive
same,max response,[6],-15.4% and -7.64%
same,max response,[7],-1.36% (inactive) and 6.53% (inactive)
same,activity change % (negative = inhibition),[8],-0.537% (inactive) and 3.83% (inactive)
same,Potency,[9],inactive and 28.2 µM (active)
same,Potency,[10],inactive
C[C@]12CCC(=O)C=C1C=C[C@@H]1[C@@H]2CC[C@@]2(C)[C@H]1CC[C@@]21CCC(=O)O1,Potency,[9],inactive
CO[C@H]1C=CO[C@@]2(C)Oc3c(C)c(O)c4c(O)c(c(/C=N/N5CCN(C)CC5)c(O)c4c3C2=O)NC(=O)/C(C)=C\C=C[C@H](C)[C@H](O)[C@@H](C)[C@@H](O)[C@@H](C)[C@H](OC(C)=O)[C@@H]1C,Potency,[9],inactive
CC(CNC1CCCCC1)OC(=O)c1ccccc1 (stereo unspecified),Potency,[9],inactive
CCOc1ccccc1C(N)=O,Potency,[1],inactive
same,outcome,[2],inactive
same,max response,[3],-15.7%
same,outcome,[4],inactive
same,max response,[6],-1.33%
same,max response,[7],0.966% (inactive)
same,activity change % (negative = inhibition),[8],7.81% (inactive)
same,Potency,[9],inactive
same,Potency,[10],inactive
CCN1CCN(C(=O)N[C@@H](C(=O)N[C@@H]2C(=O)N3C(C(=O)O)=C(CSc4nnnn4C)CS[C@H]23)c2ccc(O)cc2)C(=O)C1=O,Potency,[9],inactive
CCCCCCCCOc1ccc(C(=O)c2ccccc2)c(O)c1,Potency,[1],inactive
same,outcome,[2],inactive
same,max response,[3],-1.02%
same,outcome,[4],inactive
same,outcome,[5],inactive
same,max response,[6],-13.7%
same,max response,[7],-18.6% (inactive)
same,activity change % (negative = inhibition),[8],-1.54% (inactive)
same,Potency,[9],inactive
same,Potency,[10],inactive
COc1ccc(C(Cl)=C(c2ccc(OC)cc2)c2ccc(OC)cc2)cc1,Potency,[1],inactive
same,outcome,[2],inactive
same,max response,[3],-9.29%
same,outcome,[4],inactive
same,outcome,[5],inactive
same,max response,[6],-0.236%
same,max response,[7],-16% (inactive)
same,activity change % (negative = inhibition),[8],-9.92% (inactive)
same,Potency,[9],inactive
same,Potency,[10],inactive
CCCCCCCC/C=C\CCCCCCCCN,Potency,[1],inactive
same,outcome,[2],inactive
same,max response,[3],-3%
same,outcome,[4],inactive
same,outcome,[5],inactive
same,max response,[6],0.483%
same,max response,[7],8.18% (inactive)
same,activity change % (negative = inhibition),[8],-4.57% (inactive)
same,Potency,[9],inactive
same,Potency,[10],inactive
CC(C)(C)NCC(O)COc1cccc2c1C[C@H](O)[C@H](O)C2 (stereo partly specified),Potency,[9],inactive
CCc1ccc(C(=O)C(C)CN2CCCCC2)cc1 (stereo unspecified),Potency,[9],inactive
same,Potency,[10],inactive
CN1CCN(c2cc3c(cc2F)c(=O)c(C(=O)O)cn3-c2ccc(F)cc2)CC1,Potency,[9],inactive
same,Potency,[10],inactive
Cc1cccc(C)c1NC(=O)c1ccccc1C(=O)O,Potency,[9],inactive
same,Potency,[10],inactive
CC(=O)O[C@]1(C(C)=O)CC[C@H]2[C@@H]3C=C(Cl)C4=CC(=O)CC[C@]4(C)[C@H]3CC[C@@]21C,Potency,[9],inactive
same,Potency,[10],inactive
NCc1ccccc1Sc1ccccc1CO,Potency,[9],inactive
same,Potency,[10],inactive
CCOc1ccccc1OCCN[C@H](C)Cc1ccc(OC)c(S(N)(=O)=O)c1,Potency,[9],14.1 µM (active)
same,Potency,[10],inactive
CCN(CC)CCOc1ccc2c(c1)C(=O)c1cc(OCCN(CC)CC)ccc1-2,Potency,[9],inactive
same,Potency,[10],inactive
Cc1ccc2c(Br)cc(Br)c(O)c2n1,Potency,[9],inactive
same,Potency,[10],inactive
COc1ccc(CCN(C)CCCN2CCc3cc(OC)c(OC)cc3CC2=O)cc1OC,Potency,[9],7.94 µM (active)
same,Potency,[10],inactive
OC(C#CCN1CCCC1)(c1ccccc1)c1ccccc1,Potency,[9],22.4 µM (active)
same,Potency,[10],inactive
OCc1ccccn1,Potency,[9],inactive
same,Potency,[10],inactive
CC[N+](C)(CC)CCOC(=O)C(O)(c1ccccc1)C1CCCCC1 (stereo unspecified),Potency,[9],inactive
same,Potency,[10],inactive
COc1ccc(CN(CCN(C)C)c2ncccn2)cc1,Potency,[9],inactive
same,Potency,[10],inactive
CCOC(=O)[C@H](CCc1ccccc1)N[C@@H](C)C(=O)N1[C@H](C(=O)O)C[C@H]2CCCC[C@@H]21,Potency,[9],inactive
same,Potency,[10],inactive
CC(C)(Cc1c[nH]c2ccccc12)NCC(O)COc1ccccc1C#N (stereo unspecified),Potency,[9],2.82 µM (active)
same,Potency,[10],inactive
CC(=O)Nc1ccc(OC(=O)c2ccccc2OC(C)=O)cc1,Potency,[9],inactive
same,Potency,[10],inactive
O=C(O)CCC(=O)Nc1ccc(S(=O)(=O)Nc2nccs2)cc1,Potency,[9],inactive
same,Potency,[10],inactive
CCN(CC)CCOc1ccccc1C(=O)CCc1ccccc1,Potency,[9],1.12 µM (active)
same,Potency,[10],inactive
Nc1nc(N)c(-c2ccccc2)s1,Potency,[9],inactive
same,Potency,[10],inactive
O=C1C(=O)c2ccccc2C(O)=C1C1CCC(c2ccc(Cl)cc2)CC1 (stereo unspecified),Potency,[9],inactive
same,Potency,[10],inactive
CC(=O)Oc1ccc(C)cc1,Potency,[9],inactive
same,Potency,[10],inactive
Cl/C(=C\n1cncn1)c1ccc(Cl)cc1Cl,Potency,[9],inactive
same,Potency,[10],inactive
Cc1cc(C)cc(OCC2CNC(=O)O2)c1 (stereo unspecified),Potency,[9],inactive
same,Potency,[10],inactive
